Results: the supplement of paper PMC7261846
Structures can show the parent of a compound that is named as a salt. ± gives the uncertainty stated by the source.

Tested on: Candida albicans SNY425 biofilm
Experiment: biofilm OD600 with compound plus antifungal (OD600 (absorbance)); higher = more biofilm remaining
[1] = assay detail: disruption of 24-h mature biofilm (compound + antifungal for a second 24 h)
[2] = assay detail: sustained inhibition (compound + antifungal during 90-min adherence and 24-h growth)

| SMILES | biofilm OD600 [1] | biofilm OD600 [2] |
| --- | --- | --- |
| Cc1cccc(C)c1OCC(=O)N[C@@H](Cc1ccccc1)[C@@H](O)C[C@H](Cc1ccccc1)NC(=O)[C@H](C(C)C)N1CCCNC1=O [lopinavir] + CC[C@H](C)C[C@H](C)CCCCCCCCC(=O)N[C@H]1C[C@@H](O)[C@@H](NCCN)NC(=O)[C@@H]2[C@@H](O)CCN2C(=O)[C@H]([C@H](O)CCN)NC(=O)[C@H]([C@H](O)[C@@H](O)c2ccc(O)cc2)NC(=O)[C@@H]2C[C@@H](O)CN2C(=O)[C@H]([C@@H](C)O)NC1=O [caspofungin] (first compound 12.5 µM) | 0.153 ± 0.0047 | 0.0941 ± 0.0079 |
| CCOC(=O)[C@H](CCc1ccccc1)N[C@@H](C)C(=O)N1CCC[C@H]1C(=O)O [Enalapril] + OC(Cn1cncn1)(Cn1cncn1)c1ccc(F)cc1F [fluconazole] (first compound 12.5 µM) | 0.258 ± 0.0055 | 0.157 ± 0.015 |
| CC(C)C[C@H](NC(=O)[C@@H](O)[C@H](N)Cc1ccccc1)C(=O)O [Bestatin·HCl] + OC(Cn1cncn1)(Cn1cncn1)c1ccc(F)cc1F [fluconazole] (first compound 12.5 µM) | 0.284 ± 0.013 | 0.163 ± 0.011 |
| CC(C)CCNC(=O)[C@H](CC(C)C)NC(=O)[C@H]1O[C@@H]1C(=O)O + C[C@@H]1[C@H](O)[C@@H](C)/C=C/C=C/C=C/C=C/C=C/C=C/C=C/[C@H](O[C@@H]2O[C@H](C)[C@@H](O)[C@H](N)[C@@H]2O)C[C@@H]2O[C@](O)(C[C@@H](O)C[C@@H](O)[C@H](O)CC[C@@H](O)C[C@@H](O)CC(=O)O[C@H]1C)C[C@H](O)[C@H]2C(=O)O [amphotericin B] (first compound 12.5 µM) | 0.27 ± 0.0079 | 0.21 ± 0.0074 |
| CSCCC(C=O)NC(=O)C(CC(C)C)NC(=O)[C@H](CC(C)C)NC(C)=O (stereo not given in full) [Calpain Inhibitor II (ALLM)] + CC[C@H](C)C[C@H](C)CCCCCCCCC(=O)N[C@H]1C[C@@H](O)[C@@H](NCCN)NC(=O)[C@@H]2[C@@H](O)CCN2C(=O)[C@H]([C@H](O)CCN)NC(=O)[C@H]([C@H](O)[C@@H](O)c2ccc(O)cc2)NC(=O)[C@@H]2C[C@@H](O)CN2C(=O)[C@H]([C@@H](C)O)NC1=O [caspofungin] (first compound 12.5 µM) | 0.249 ± 0.0042 | 0.178 ± 0.0059 |
| Cc1c(O)cccc1C(=O)N[C@@H](CSc1ccccc1)[C@H](O)CN1C[C@H]2CCCC[C@H]2C[C@H]1C(=O)NC(C)(C)C [nelfinavir] + OC(Cn1cncn1)(Cn1cncn1)c1ccc(F)cc1F [fluconazole] (first compound 12.5 µM) | 0.255 ± 0.0099 | 0.121 ± 0.018 |
| Nc1ccc(CC(CC(=O)O)C(=O)O)cc1 [4-Amino-D, L-benzylsuccinic acid] + OC(Cn1cncn1)(Cn1cncn1)c1ccc(F)cc1F [fluconazole] (first compound 12.5 µM) | 0.291 ± 0.009 | 0.12 ± 0.0067 |
| CCCC[C@@H](C=O)NC(=O)[C@H](CC(C)C)NC(=O)OCc1ccccc1 [Calpeptin] + C[C@@H]1[C@H](O)[C@@H](C)/C=C/C=C/C=C/C=C/C=C/C=C/C=C/[C@H](O[C@@H]2O[C@H](C)[C@@H](O)[C@H](N)[C@@H]2O)C[C@@H]2O[C@](O)(C[C@@H](O)C[C@@H](O)[C@H](O)CC[C@@H](O)C[C@@H](O)CC(=O)O[C@H]1C)C[C@H](O)[C@H]2C(=O)O [amphotericin B] (first compound 12.5 µM) | 0.266 ± 0.0066 | 0.189 ± 0.01 |
| C[C@H](NC(=O)[C@@H]1CCCN1C(=O)[C@@H]1CCCN1C(=O)[C@@H](O)[C@H](N)Cc1ccccc1)C(N)=O [Apstatin] + CC[C@H](C)C[C@H](C)CCCCCCCCC(=O)N[C@H]1C[C@@H](O)[C@@H](NCCN)NC(=O)[C@@H]2[C@@H](O)CCN2C(=O)[C@H]([C@H](O)CCN)NC(=O)[C@H]([C@H](O)[C@@H](O)c2ccc(O)cc2)NC(=O)[C@@H]2C[C@@H](O)CN2C(=O)[C@H]([C@@H](C)O)NC1=O [caspofungin] (first compound 12.5 µM) | 0.292 ± 0.0095 | 0.185 ± 0.0079 |
| CC(C)C[C@H](NC(=O)[C@@H](O)[C@H](N)Cc1ccccc1)C(=O)O [Bestatin·HCl] + C[C@@H]1[C@H](O)[C@@H](C)/C=C/C=C/C=C/C=C/C=C/C=C/C=C/[C@H](O[C@@H]2O[C@H](C)[C@@H](O)[C@H](N)[C@@H]2O)C[C@@H]2O[C@](O)(C[C@@H](O)C[C@@H](O)[C@H](O)CC[C@@H](O)C[C@@H](O)CC(=O)O[C@H]1C)C[C@H](O)[C@H]2C(=O)O [amphotericin B] (first compound 12.5 µM) | 0.288 ± 0.0087 | 0.211 ± 0.0059 |
